About 7,900 targets were measured; listed, in parts, are those with a hit and a random draw of the rest. About 0.6% of all pairs of compound and target were hits.
Experiments:
Assay in all cases: log2 fold change, soluble protein after heating vs DMSO (PISA); higher = thermal stabilisation; K562 cells, 10 uM, 30 min; active = over 0.2 and 3.5 SD of the protein, either way, in both replicates (recomputed)
bafetinib = compound: Cc1ccc(NC(=O)c2ccc(CN3CC[C@H](N(C)C)C3)c(C(F)(F)F)c2)cc1Nc1nccc(-c2cncnc2)n1 [bafetinib]
Summary of the method: (§1)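 Soluble protein was defined as the supernatant after 21,000xg for 90 min. It came from K562 cells at 2×10^6 cells/mL given 10 μM compound for 30 min, heated in aliquots for 3 min across 48°C-58°C, pooled, and extracted in PBS with 0.5% NP-40 at 4°C, and was quantified by TMTpro 16plex LC-MS/MS with equalised channel sums. Thermal stability against control samples, from duplicates, is reported as log2 fold change.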

[1] = compound: Cc1cccc(CC(=O)N2CCc3c2ccc(-c2cn(C)c4ncnc(N)c24)c3F)n1
Summary of the method: as §1

nilotinib = compound: Cc1cn(-c2cc(NC(=O)c3ccc(C)c(Nc4nccc(-c5cccnc5)n4)c3)cc(C(F)(F)F)c2)cn1 [nilotinib]
Summary of the method: as §1

[2] = compound: Cc1nc(Nc2n[nH]c3c2CN(C(=O)N[C@H](CN(C)C)c2ccccc2)C3(C)C)c2sccc2n1
Summary of the method: as §1

dasatinib = compound: Cc1nc(Nc2ncc(C(=O)Nc3c(C)cccc3Cl)s2)cc(N2CCN(CCO)CC2)n1 [dasatinib]
Summary of the method: as §1

[3] = compound: Cc1ncc(-c2ccnc(Nc3ccc(S(C)(=O)=O)cc3)n2)n1C(C)C
Summary of the method: as §1

[4] = compound: Cn1cc(-c2ccc3c(c2)CCN3C(=O)Cc2cccc(C(F)(F)F)c2)c2c(N)ncnc21
Summary of the method: as §1

[5] = compound: Cn1cc(-c2ccc3nnc(C(F)(F)c4ccc5ncccc5c4)n3n2)cn1
Summary of the method: as §1

tipifarnib = compound: Cn1cncc1[C@@](N)(c1ccc(Cl)cc1)c1ccc2c(c1)c(-c1cccc(Cl)c1)cc(=O)n2C [tipifarnib]
Summary of the method: as §1

mubritinib = compound: FC(F)(F)c1ccc(/C=C/c2nc(COc3ccc(CCCCn4ccnn4)cc3)co2)cc1 [mubritinib]
Summary of the method: as §1

[6] = compound: NC(=O)Nc1cc(-c2cccc(F)c2)sc1C(=O)N[C@H]1CCCNC1
Summary of the method: as §1

[7] = compound: NC(=O)c1cnc(N[C@@H]2CCCC[C@@H]2N)nc1Nc1cccc(-n2nccn2)c1
Summary of the method: as §1

[8] = compound: NC1(c2ccc(-c3nc4ccn5c(=O)[nH]nc5c4cc3-c3ccccc3)cc2)CCC1
Summary of the method: as §1

[9] = compound: NCC(=O)Nc1ccc(-n2nc(C(F)(F)F)cc2-c2ccc3c(ccc4ccccc43)c2)cc1
Summary of the method: as §1

entinostat = compound: Nc1ccccc1NC(=O)c1ccc(CNC(=O)OCc2cccnc2)cc1 [entinostat]
Summary of the method: as §1

vorinostat = compound: O=C(CCCCCCC(=O)Nc1ccccc1)NO [vorinostat]
Summary of the method: as §1

citarinostat = compound: O=C(CCCCCCNC(=O)c1cnc(N(c2ccccc2)c2ccccc2Cl)nc1)NO [citarinostat]
Summary of the method: as §1

silmitasertib = compound: O=C(O)c1ccc2c(c1)nc(Nc1cccc(Cl)c1)c1ccncc12 [silmitasertib]
Summary of the method: as §1

[10] = compound: O=C1NC(=O)C(c2cnc3ccccn23)=C1c1cn2c3c(cc(F)cc13)CN(C(=O)N1CCCCC1)CC2
Summary of the method: as §1

[11] = compound: c1cc(OCCN2CCCCC2)cc(-c2n[nH]c3ccc(-c4nnc[nH]4)cc23)c1
Summary of the method: as §1

Measured: log2 fold change

ALG5 (UniProt Q9Y673)
Chain of UniProt Q9Y673 (Q9Y673 whole entry, looked up): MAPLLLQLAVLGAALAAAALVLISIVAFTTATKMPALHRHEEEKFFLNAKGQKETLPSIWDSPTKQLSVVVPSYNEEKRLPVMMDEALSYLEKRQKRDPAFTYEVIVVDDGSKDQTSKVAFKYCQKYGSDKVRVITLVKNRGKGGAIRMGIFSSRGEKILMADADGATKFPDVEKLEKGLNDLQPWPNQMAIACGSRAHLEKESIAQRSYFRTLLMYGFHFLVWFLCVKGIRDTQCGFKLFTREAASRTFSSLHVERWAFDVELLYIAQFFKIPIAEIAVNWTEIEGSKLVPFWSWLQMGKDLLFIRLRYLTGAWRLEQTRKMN
inactive: bafetinib 0.021 | [1] 0.067 | nilotinib 0.009 | [2] -0.123 | dasatinib -0.045 | [3] -0.121 | [4] 0.088 | [5] 0.059 | tipifarnib -0.079 | mubritinib -0.055 | [6] -0.047 | [7] -0.129 | [8] -0.029 | [9] -0.031 | entinostat 0.02 | vorinostat 0.052 | citarinostat 0.051 | silmitasertib 0.075 | [10] -0.106 | [11] 0.08

BZW1 isoform 3 (UniProt Q7L1Q6)
Chain of UniProt Q7L1Q6 (Q7L1Q6 whole entry, looked up): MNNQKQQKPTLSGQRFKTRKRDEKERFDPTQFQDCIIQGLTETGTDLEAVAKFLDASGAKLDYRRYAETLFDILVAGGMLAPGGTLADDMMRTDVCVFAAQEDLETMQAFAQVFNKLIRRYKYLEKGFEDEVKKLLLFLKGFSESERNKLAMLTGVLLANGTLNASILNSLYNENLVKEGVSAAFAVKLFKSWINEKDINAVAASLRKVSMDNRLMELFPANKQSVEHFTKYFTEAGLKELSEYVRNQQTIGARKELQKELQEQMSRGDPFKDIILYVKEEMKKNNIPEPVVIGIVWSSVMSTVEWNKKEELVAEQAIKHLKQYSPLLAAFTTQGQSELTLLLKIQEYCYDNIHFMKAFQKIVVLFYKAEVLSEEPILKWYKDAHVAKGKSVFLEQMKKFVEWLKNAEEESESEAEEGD
inactive: bafetinib 0.002 | [1] 0.167 | nilotinib -0.124 | [2] -0.138 | dasatinib -0.283 | [3] 0.03 | [4] 0.017 | [5] 0.011 | tipifarnib -0.364 | mubritinib 0.089 | [6] 0.071 | [7] -0.054 | [8] -0.246 | [9] -0.093 | entinostat 0.165 | vorinostat 0.209 | citarinostat 0.075 | silmitasertib 0.02 | [10] 0.019 | [11] -0.081

BPHL (UniProt Q86WA6)
Chain of UniProt Q86WA6 (Q86WA6 whole entry, looked up): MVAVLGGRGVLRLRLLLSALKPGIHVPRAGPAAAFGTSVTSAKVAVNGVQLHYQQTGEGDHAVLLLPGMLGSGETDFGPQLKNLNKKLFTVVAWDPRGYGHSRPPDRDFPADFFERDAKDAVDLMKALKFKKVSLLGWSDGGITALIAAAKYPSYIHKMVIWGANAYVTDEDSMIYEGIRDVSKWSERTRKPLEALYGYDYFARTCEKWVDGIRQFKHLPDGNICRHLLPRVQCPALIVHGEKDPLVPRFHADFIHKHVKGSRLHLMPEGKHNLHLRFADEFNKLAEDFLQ
inactive: bafetinib -0.005 | [1] 0.002 | nilotinib -0.032 | [2] -0.034 | dasatinib -0.032 | [3] -0.021 | [4] 0.082 | [5] 0.009 | tipifarnib 0.032 | mubritinib -0.008 | [6] -0.014 | [7] -0.081 | [8] 0.255 | [9] -0.012 | entinostat 0.019 | vorinostat -0.04 | citarinostat -0.042 | silmitasertib -0.045 | [10] -0.06 | [11] 0.051

ABHD16A (UniProt O95870)
Chain of UniProt O95870 (O95870 whole entry, looked up): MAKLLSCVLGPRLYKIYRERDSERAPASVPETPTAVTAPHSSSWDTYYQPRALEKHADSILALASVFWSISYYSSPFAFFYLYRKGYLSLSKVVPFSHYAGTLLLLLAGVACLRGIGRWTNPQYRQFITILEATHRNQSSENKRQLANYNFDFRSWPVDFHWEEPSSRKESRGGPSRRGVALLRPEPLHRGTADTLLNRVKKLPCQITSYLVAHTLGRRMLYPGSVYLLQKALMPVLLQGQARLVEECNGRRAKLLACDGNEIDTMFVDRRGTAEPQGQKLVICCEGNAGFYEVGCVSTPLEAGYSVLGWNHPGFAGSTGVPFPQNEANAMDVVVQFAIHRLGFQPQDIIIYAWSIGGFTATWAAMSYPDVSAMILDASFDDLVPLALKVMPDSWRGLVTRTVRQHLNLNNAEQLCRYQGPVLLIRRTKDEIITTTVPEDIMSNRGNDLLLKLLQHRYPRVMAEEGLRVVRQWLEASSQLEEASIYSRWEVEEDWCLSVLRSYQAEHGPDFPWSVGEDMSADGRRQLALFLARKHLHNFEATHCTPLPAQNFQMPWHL
inactive: bafetinib 0.132 | [1] -0.056 | nilotinib 0.177 | [2] 0.055 | dasatinib 0.029 | [3] -0.058 | [4] 0.087 | [5] -0.075 | tipifarnib -0.01 | mubritinib 0.071 | [6] -0.026 | [7] 0.026 | [8] 0.113 | [9] 0.049 | entinostat -0.02 | vorinostat 0.055 | citarinostat 0.026 | silmitasertib -0.022 | [10] 0.005 | [11] 0.008

ATP11A (UniProt P98196)
Chain of UniProt P98196 (P98196 whole entry, looked up): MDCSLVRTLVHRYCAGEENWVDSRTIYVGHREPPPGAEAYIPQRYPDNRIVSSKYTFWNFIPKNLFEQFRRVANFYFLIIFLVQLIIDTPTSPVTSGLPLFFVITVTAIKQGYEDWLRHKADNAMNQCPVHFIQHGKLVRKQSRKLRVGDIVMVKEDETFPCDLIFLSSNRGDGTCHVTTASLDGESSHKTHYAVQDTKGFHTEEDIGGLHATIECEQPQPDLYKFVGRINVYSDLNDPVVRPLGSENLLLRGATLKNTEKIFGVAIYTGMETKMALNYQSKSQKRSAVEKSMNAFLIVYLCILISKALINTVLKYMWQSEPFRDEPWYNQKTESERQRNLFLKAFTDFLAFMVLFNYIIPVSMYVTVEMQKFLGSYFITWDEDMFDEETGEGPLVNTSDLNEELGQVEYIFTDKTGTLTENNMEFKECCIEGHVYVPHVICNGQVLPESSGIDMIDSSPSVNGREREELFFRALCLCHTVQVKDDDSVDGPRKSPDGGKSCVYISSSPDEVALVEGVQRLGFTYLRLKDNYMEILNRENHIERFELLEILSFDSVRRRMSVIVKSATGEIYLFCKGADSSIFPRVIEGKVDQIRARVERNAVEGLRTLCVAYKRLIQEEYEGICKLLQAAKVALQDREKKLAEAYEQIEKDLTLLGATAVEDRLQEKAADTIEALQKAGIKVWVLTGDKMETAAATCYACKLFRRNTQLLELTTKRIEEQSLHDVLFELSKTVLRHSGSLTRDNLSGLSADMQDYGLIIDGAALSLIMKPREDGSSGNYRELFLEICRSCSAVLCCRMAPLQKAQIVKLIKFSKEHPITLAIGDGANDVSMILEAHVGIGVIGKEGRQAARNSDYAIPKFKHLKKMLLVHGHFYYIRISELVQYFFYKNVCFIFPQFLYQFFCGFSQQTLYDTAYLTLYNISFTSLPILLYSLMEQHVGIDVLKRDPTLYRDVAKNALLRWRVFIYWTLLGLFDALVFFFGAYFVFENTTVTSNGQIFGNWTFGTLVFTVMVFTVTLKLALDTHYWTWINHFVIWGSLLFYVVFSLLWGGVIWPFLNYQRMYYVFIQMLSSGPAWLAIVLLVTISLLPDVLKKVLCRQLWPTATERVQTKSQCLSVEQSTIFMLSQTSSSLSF
inactive: bafetinib -0.028 | [1] -0.002 | nilotinib 0.113 | [2] -0.012 | dasatinib -0.01 | [3] 0.029 | [4] -0.006 | [5] 0.01 | tipifarnib 0.051 | mubritinib 0.056 | [6] -0.034 | [7] 0.065 | [8] -0.001 | [9] -0.054 | entinostat -0.025 | vorinostat -0.08 | citarinostat -0.154 | silmitasertib 0.065 | [10] -0.024
active: [11] -0.32

AP2A1 (UniProt O95782)
inactive: bafetinib 0.052 | [1] 0.024 | nilotinib -0.008 | [2] -0.008 | dasatinib 0.045 | [3] -0.079 | [4] -0.007 | [5] -0.066 | tipifarnib -0.051 | mubritinib -0.011 | [7] 0.061 | [8] 0.041 | [9] 0.026 | entinostat -0.002 | vorinostat 0.038 | citarinostat 0.005 | silmitasertib 0.047
active: [6] -0.38 | [10] -0.275 | [11] -0.227

ATP12A isoform 2 (UniProt P54707)
inactive: bafetinib 0.026 | [1] 0.011 | nilotinib 0.02 | [2] -0.007 | dasatinib 0.022 | [3] 0.007 | [4] 0.066 | [5] 0.04 | tipifarnib 0.016 | mubritinib 0.018 | [6] -0.115 | [7] 0.049 | [8] 0.075 | [9] 0.003 | entinostat -0.072 | vorinostat -0.035 | citarinostat -0.033 | silmitasertib -0.033 | [10] -0.032 | [11] -0.037

AFDN isoform 5 (UniProt P55196)
Chain of UniProt P55196 (P55196 whole entry, looked up): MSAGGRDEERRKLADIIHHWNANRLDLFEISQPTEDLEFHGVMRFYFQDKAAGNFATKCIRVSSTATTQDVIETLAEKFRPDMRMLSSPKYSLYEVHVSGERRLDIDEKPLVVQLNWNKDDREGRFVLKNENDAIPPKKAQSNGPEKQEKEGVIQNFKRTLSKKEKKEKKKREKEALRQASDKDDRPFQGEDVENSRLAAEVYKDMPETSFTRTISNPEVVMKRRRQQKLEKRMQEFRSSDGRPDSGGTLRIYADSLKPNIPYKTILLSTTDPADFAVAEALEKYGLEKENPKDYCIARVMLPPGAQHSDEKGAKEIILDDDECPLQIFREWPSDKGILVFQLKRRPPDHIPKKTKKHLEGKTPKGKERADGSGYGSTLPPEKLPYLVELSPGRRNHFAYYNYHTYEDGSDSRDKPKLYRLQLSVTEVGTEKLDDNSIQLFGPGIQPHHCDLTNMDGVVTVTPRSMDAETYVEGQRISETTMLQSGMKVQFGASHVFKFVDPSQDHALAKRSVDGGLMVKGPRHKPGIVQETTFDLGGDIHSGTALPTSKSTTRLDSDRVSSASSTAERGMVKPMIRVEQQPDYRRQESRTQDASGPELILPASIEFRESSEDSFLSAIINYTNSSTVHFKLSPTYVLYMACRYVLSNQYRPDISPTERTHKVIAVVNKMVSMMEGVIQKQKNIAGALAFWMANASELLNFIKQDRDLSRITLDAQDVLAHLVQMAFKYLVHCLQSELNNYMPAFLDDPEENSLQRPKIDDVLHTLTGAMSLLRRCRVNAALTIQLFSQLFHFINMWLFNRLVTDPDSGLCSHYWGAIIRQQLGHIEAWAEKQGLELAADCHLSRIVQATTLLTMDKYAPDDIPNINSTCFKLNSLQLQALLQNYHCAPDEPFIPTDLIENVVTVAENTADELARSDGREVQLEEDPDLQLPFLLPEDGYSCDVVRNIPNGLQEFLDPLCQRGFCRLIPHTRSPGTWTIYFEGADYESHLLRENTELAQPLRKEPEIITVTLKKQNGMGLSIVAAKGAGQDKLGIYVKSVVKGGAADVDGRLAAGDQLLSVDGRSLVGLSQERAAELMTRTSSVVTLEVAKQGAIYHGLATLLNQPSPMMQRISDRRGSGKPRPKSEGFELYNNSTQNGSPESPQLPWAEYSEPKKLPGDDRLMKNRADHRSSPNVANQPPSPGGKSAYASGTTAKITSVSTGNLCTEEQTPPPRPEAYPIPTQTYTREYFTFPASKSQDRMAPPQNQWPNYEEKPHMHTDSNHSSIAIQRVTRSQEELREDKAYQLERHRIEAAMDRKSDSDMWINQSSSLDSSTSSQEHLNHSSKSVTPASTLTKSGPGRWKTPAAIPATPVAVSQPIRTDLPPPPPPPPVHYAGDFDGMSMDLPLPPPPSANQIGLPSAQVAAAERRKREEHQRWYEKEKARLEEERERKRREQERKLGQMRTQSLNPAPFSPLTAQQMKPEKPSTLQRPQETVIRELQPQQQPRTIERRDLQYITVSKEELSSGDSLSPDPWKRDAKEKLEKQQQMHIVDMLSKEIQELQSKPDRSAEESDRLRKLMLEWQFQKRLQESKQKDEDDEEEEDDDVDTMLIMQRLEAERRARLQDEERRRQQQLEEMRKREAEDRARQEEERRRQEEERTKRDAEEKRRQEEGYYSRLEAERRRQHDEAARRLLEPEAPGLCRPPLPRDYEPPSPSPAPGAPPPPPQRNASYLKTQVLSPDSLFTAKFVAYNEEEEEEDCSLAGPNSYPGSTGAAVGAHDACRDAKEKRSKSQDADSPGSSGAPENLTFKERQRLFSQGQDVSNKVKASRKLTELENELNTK
inactive: bafetinib -0.012 | [1] 0.035 | nilotinib -0.06 | [2] -0.135 | dasatinib -0.16 | [3] -0.06 | [4] 0.044 | [5] -0.008 | tipifarnib -0.045 | mubritinib 0.054 | [6] -0.154 | [7] -0.009 | [8] -0.099 | [9] -0.025 | entinostat 0.008 | vorinostat 0.019 | citarinostat 0.079 | silmitasertib -0.012 | [10] -0.052 | [11] -0.068

AHSA1 (UniProt O95433)
inactive: bafetinib -0.059 | [1] 0.013 | nilotinib -0.052 | [2] -0.035 | dasatinib -0.096 | [3] -0.018 | [4] 0.065 | [5] 0.009 | tipifarnib -0.056 | mubritinib 0.038 | [6] -0.002 | [7] -0.005 | [8] -0.131 | [9] -0.043 | entinostat 0.022 | vorinostat 0.013 | citarinostat 0.026 | silmitasertib 0.019 | [10] -0.009 | [11] -0.003

ACBD6 (UniProt Q9BR61)
inactive: bafetinib -0.058 | [1] 0.063 | nilotinib 0.017 | [2] -0.085 | dasatinib -0.23 | [3] 0.057 | [4] -0.053 | [5] 0.056 | tipifarnib -0.072 | mubritinib -0.085 | [6] -0.089 | [7] -0.077 | [8] -0.006 | [9] 0.001 | entinostat -0.048 | vorinostat 0.086 | citarinostat 0.084 | silmitasertib 0.134 | [10] 0.022 | [11] 0.271

BRIX1 (UniProt Q8TDN6)
Chain of UniProt Q8TDN6 (Q8TDN6 whole entry, looked up): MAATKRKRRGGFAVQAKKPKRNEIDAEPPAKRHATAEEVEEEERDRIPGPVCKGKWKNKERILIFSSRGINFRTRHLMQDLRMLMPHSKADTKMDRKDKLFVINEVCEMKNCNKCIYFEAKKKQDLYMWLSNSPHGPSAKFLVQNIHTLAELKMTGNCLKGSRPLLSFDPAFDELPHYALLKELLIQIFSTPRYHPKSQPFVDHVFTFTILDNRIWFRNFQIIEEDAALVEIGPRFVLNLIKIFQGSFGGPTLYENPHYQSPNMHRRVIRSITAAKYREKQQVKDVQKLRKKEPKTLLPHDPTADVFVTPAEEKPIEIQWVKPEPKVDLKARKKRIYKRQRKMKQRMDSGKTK
inactive: bafetinib 0.386 | [1] -0.033 | nilotinib 0.085 | [2] -0.077 | dasatinib 0.109 | [3] -0.013 | [4] -0.494 | [5] -0.138 | tipifarnib 0.158 | mubritinib -0.206 | [6] 0.056 | [7] -0.025 | [8] 0.171 | [9] 0.132 | entinostat -0.008 | vorinostat 0.059 | citarinostat -0.05 | silmitasertib 0.191 | [10] 0.401 | [11] -0.437
